24 compounds from PubChem BioAssay AID1621 (Southern Research Specialized Biocontainment Screening …, 2009) can be followed below.

Out of some 290,000 compounds screened, about 60 (0.02%) were called active. Another 1% or so got no clear call; they are omitted. Only a sample is shown. Measured potencies and affinities stand elsewhere. Values without a mark were called inactive. How the calls were made is not given here.

The nature of the assay: inhibition of WNV-induced cytopathic effect – cell-based, CPE readout (AID 1621). The conditions noted are these: West Nile virus-infected cells, at 10 µM, hits give high values.
`CCOc1ccc(-c2cc(C(=O)NCCCN3CCCC3)c3ccccc3n2)cc1`: the CPE inhibition is 11.7%.

Take `Cc1ccc(-c2cc(C(=O)NCCCN3CCOCC3)c3ccccc3n2)cc1C`: the CPE inhibition is 0.07%.

Take `O=C(NCc1ccc(F)cc1)C1CCCN(S(=O)(=O)c2ccc(-n3cnnn3)cc2)C1` (centres undefined): the CPE inhibition is 0.7%.

Consider `CN(C)CCCN1c2ccccc2CCc2ccccc21`, for which the CPE inhibition was -0.69%.

Take `CN(C)CCCN1c2ccccc2CCc2ccc(Cl)cc21`: the CPE inhibition is -0.38%.

On to `COc1ccc(/C=C/C(=O)OCC(=O)NCc2ccco2)c(OC)c1`, for which the CPE inhibition was -0.46%.

With `CCC(C)C(=O)N1CCCC(c2nc(-c3cccs3)no2)C1` (centres undefined), the CPE inhibition is -0.34%.

As to `COc1ccccc1OCCn1cc(/C=N/NC(N)=S)c2ccccc21`, the CPE inhibition was -0.18%.

`Cc1cccc(-n2c(SCC(=O)O)nc3sc4c(c3c2=O)CCCC4)c1`: the CPE inhibition was 0.2%.

For `C[C@@H]1C[C@@H]2OC(=O)[C@]3(C)[C@H]2[C@@H](OC3(C)O)[C@]2(C)C(=O)C=C[C@H]12` (some centres undefined), the CPE inhibition was 1.25%.

With `CCOC(=O)C1CCN(C(=S)Nc2cc(OC)c(OC)cc2C(=O)OC)CC1`, the CPE inhibition was 0.82%.

In the case of `Cc1ccccc1CN1C(=O)c2ccccc2S(=O)c2ccc(C(=O)NCCCN3CCOCC3)cc21` (centres undefined), the CPE inhibition was -0.39%.

For `O=C(NCCCN1CCCC1)c1ccc2c(c1)N(Cc1ccccc1F)C(=O)c1ccccc1S2=O` (centres undefined), the CPE inhibition is -0.62%.

For `Cc1ccc(-c2csc(N3CCN(c4cc5c(cc4Cl)nc(C)n5CCN4CCCCC4)CC3)n2)cc1`, the CPE inhibition is 0.49%.

For the compound `O=[N+]([O-])c1ccc(C(O)CSC(=S)N2CCCCC2)cc1` (centres undefined), the CPE inhibition was -0.96%.

For `CCN1CCN(c2ccc(S(=O)(=O)N3CCCCC3)cc2NC(=O)Cc2ccc(OC)cc2)CC1`, the CPE inhibition was 0.99%.

As to `CCN1CCN(c2ccc(S(=O)(=O)N3CCCCC3)cc2NC(=O)Cc2c(F)cccc2Cl)CC1`, the CPE inhibition is 0.49%.

For `COc1ccc(Cl)cc1C(=O)NCCCSc1ccccc1`, the CPE inhibition is -1.17%.

Take `COc1ccc(CNC(=O)CCN2C(=O)c3ccncc3C2=O)cc1OC`: the CPE inhibition was 0.59%.

For `COc1cc(-c2nc(C(=O)NC3CCCCC3)cc3c2[nH]c2ccccc23)cc(OC)c1OC`, the CPE inhibition is 1.01%.

For the compound `N=c1c(C(=O)NCCN2CCOCC2)cc2c(=O)n3ccccc3nc2n1Cc1ccc(F)cc1`, the CPE inhibition was 0%.

With `Cc1cccn2c(=O)c3cc(C(=O)NCCN4CCOCC4)c(=N)n(CCN4CCOCC4)c3nc12`, the CPE inhibition is -0.04%.

With `CN1C(=O)c2ccc(C(=O)NCc3ccco3)cc2C1=O`, the CPE inhibition is 1.39%.

Take `c1ccc(Sc2ncnc3c2oc2ccccc23)nc1`: the CPE inhibition is 1.08%.
